IL-1B inflam inh = inflammasome signaling inhibition, IL-1 beta readout | THP-1 LPS/ATP IL-1B secretion, AlphaLISA, 16 h; active compounds read low | activity change, % at 57.5 µM | 4.7% of 360,000 active | AID 743279; in the data active = activity change below about -50%; inconclusive = mostly about -30% to -49%
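Secreted IL-1B measured by AlphaLISA bead assay after 16 h compound exposure of THP-1 cells; compounds (final up to 57.5 uM) added 1 h before LPS (250 ng/mL) and ATP (1.25 mM) stimulation; lower signal means less secretion.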
HT1080 IDH1KD tx = HT-1080 IDH1 knockdown cell toxicity (counter line). Potency, µM (highest dose often 46.1 µM), for the others: at the top dose activity, negative = toxicity, actives largely listed as cytotoxic. 2% of 360,000 active. AID 686971. HT-1080 IDH1 knockdown viability, ATP luminescence, 48 h;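 also: potency is read from the fitted curve at half-maximal effect; 0% = DMSO wells and -100% = cell-free medium wells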
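Assay cells: HT-1080 with IDH1 knockdown, 750 per well, RPMI/5% FBS. Exposure: 48 h at 37 °C following 2 h pre-incubation. Read: CellTiter-Glo luminescence; fitted concentration-response, curve class assigned.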
TDP1 cell CPT = DT40-hTDP1 cell growth loss with CPT; chicken DT40 Tdp1-/-;hTDP1 cells + 20 nM CPT, ATP luminescence, 48 h; Potency, µM (top dose mostly 46.2 µM), for inactives: top-dose activity change, negative = growth inhibition, most hits filed as inhibitors; 12% of 420,000 active; AID 686979; also: potency is read from the fitted curve at half-maximal effect; nearly all actives have a fitted effect of over 55% in size
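Cell growth measured by CellTiter-Glo luminescence after a minimum 48 h, 37 C compound exposure with 20 nM CPT in Tdp1-knockout DT40 cells stably expressing hTDP1, seeded 400/well; qHTS titration format.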
HT1080-NT tox = kills 2HG-producing HT-1080-NT fibrosarcoma cells; HT-1080-NT fibrosarcoma viability, CellTiter-Glo ATP luminescence, 48 h; Potency, µM (top dose mostly 46.1 µM), for the others: at the top dose activity, negative = less viability, actives largely listed as cytotoxic; 1.6% of 360,000 active;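 also: NT is the 2HG producing partner of a matched IDH1 knockdown line; potency is read from the fitted curve at half-maximal effect; 0% = DMSO-treated cells and -100% = media-only wells without cells; nearly all actives have a fitted effect of over 55% in size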
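Fibrosarcoma NT cells, 750 per well in 5% FBS RPMI, were exposed to compound for 48 hours. Viability: CellTiter-Glo luminescence.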
DT40 TDP1 no CPT = qHTS for Inhibitors of human tyrosyl-DNA phosphodiesterase 1 (TDP1): qHTS in cells in absence of CPT; AID 686978, 2013; DT40 Tdp1-/- hTDP1 cells, no CPT, ATP luminescence, 48 h; Potency, µM (titrated, usually from 46.2 µM), inactives show at the highest dose activity change, negative = growth inhibition, usual class: inhibitors; 15% of 420,000 active; also: potency is read from the fitted curve at half-maximal effect; nearly all actives have a fitted effect of over 55% in size
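Growth of hTDP1-complemented DT40 Tdp1-knockout cells is measured by ATP luminescence after at least 48 hr compound exposure at 37 °C, with DMSO substituting for the 20 nM CPT used in the parallel screen.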
The depositor's hits bear a star; ? = inconclusive; · = no result shown; [ ] = remark or other dose. Rows were chosen to be rich in hits. Some 19% of all compounds tested hit in one or more screens of this group. Unless noted, calls follow the shape of the dose curve; as a rule, active = well fitted curve in the direction sought with a large enough effect; inconclusive = small, poorly fitted or top-dose-only effect, or another doubt; inactive = no such curve, though single readings can be large; an effect the other way counts as inactive or inconclusive. Unless noted, % is scaled to controls: 0 for no effect and ±100 for the full control effect.

SMILES	IL-1B inflam inh	HT1080 IDH1KD tx	TDP1 cell CPT	HT1080-NT tox	DT40 TDP1 no CPT
CCn1c(C)nc2cc(S(N)(=O)=O)ccc21	18.0	-11.1%	?	-12.7%	23.1µM*
CCOC(=O)c1c(C)[nH]c(C)c1S(=O)(=O)N1CCC(C(=O)N2CCN(c3cc(C)ccc3C)CC2)CC1	·	·	23.1µM*	·	23.1µM*
CCC(=O)N1CCCN(S(=O)(=O)c2ccc(C)cc2)C1c1ccc(OC)cc1 (stereo unspecified)	15.8	5.4%	-8.9%	3.5%	14.6µM*
COc1ccc2c(c1)OC[C@H]1[C@H]2N2C(=O)[C@H](C)NC(=O)[C@@]2(C)[C@H]1c1ccccc1	14.7	-10.8%	-20.2%	0.0%	-25.6%
NS(=O)(=O)c1ccc(N2N=C(c3ccccc3)CC2c2ccc(F)cc2)cc1 (stereo unspecified)	-61.2*	-19.8%	?	-3.8%	?
CC(C)(C)c1cc(C(=O)N/N=C/c2ccc(F)cc2)n(-c2ccccc2)n1	10.6	10.5%	18.4µM*	-1.2%	23.1µM*
O=C(CN1CCN(S(=O)(=O)c2ccccc2)CC1)NCc1ccccc1	19.4	17.1%	-3.8%	10.9%	7.5%
Nc1c(Cl)cc(C2=NCCn3c2c2ccc([N+](=O)[O-])cc2[n+]3[O-])cc1Cl	-0.5	-12.2%	1.84µM*	-12.9%	5.8µM*
Cc1ccc(C(=O)N2CCN(CCNC(=O)C(=O)NCc3ccc(Cl)cc3)CC2)cc1	0.0	16.7%	16.4µM*	28.6%	?
Cc1ccc(C(=O)NNc2nc3ccccc3nc2C(F)(F)F)cc1	1.9	-1.7%	?	0.0%	23.1µM*
CCCOc1ccc(-c2cc3onc(-c4ccccc4)c3c(=O)n2C)cc1	36.2	17.4%	25.9µM*	13.8%	18.4µM*
Cc1ccc2c(c1)cc(CN(Cc1cccs1)C(=O)c1ccco1)c1nnnn12	-28.7	-14.0%	?	-17.3%	16.4µM*
COc1ccc(/C=C/c2cc(C(=O)O)c3ccccc3n2)cc1	16.8	?	10.3µM*	-17.7%	14.6µM*
COc1cccc(-c2ccc(SCC(=O)NC3CCCC3)nn2)c1	20.3	9.0%	-10.5%	6.0%	-8.7%
CCCS(=O)(=O)NC(=O)C1(C)CCN(C(=O)c2ccc3c(c2)OCO3)C1 (stereo unspecified)	24.3	18.1%	-15.7%	?	-2.6%
COc1ccc(-c2cc(C(=O)N3CCN(S(=O)(=O)c4ccccc4)CC3)[nH]n2)cc1	-27.4	-8.0%	20.6µM*	-1.3%	?
NS(=O)(=O)c1ccc2c(c1)C(=NO)c1cc(S(N)(=O)=O)ccc1-2	-5.3	-4.2%	57.4%	-0.6%	-9.0%
Cc1ccc(S(=O)(=O)Nc2cccc(C(=O)NCCCn3ccnc3)c2)cc1F	18.0	-0.5%	-15.8%	-1.4%	-21.4%
O=C(Nc1ccc(Br)cc1)Nc1nc2c(s1)CCCCCC2	·	·	14.6µM*	·	18.4µM*
Cc1nnc(NC(=O)CCS(=O)(=O)Cc2ccccc2)s1	-0.9	-0.1%	10.3µM*	23.3%	?
CCCc1nc2c3ccccc3ccn2c1Cc1ccccc1	29.2	?	18.4µM*	?	20.6µM*
CC(C)Cc1nc(SCC(=O)NCC2CCCO2)c2c(=O)n(C)c(=O)n(C)c2n1 (stereo unspecified)	-7.4	12.3%	14.9%	18.2%	4.2%
O=C(N/N=C\c1ccncc1)c1ccccc1O	0.0	-4.9%	24.3%	-10.3%	-4.2%
O=C(COc1ccc(Cl)cc1Cl)NC(=S)N1CCCc2ccccc21	-12.1	?	?	?	20.6µM*
CCOC(=O)c1n[nH]n2c1nc(=S)c1ccccc12	-1.8	-0.2%	-14.1%	-5.6%	-20.1%
SMILES	IL-1B inflam inh	HT1080 IDH1KD tx	TDP1 cell CPT	HT1080-NT tox	DT40 TDP1 no CPT
Cc1ccc(Sc2ncccc2C(=O)NCC(c2ccc(F)cc2)N2CCOCC2)c(C)c1 (stereo unspecified)	-5.3	-14.2%	14.6µM*	-0.4%	?
C/C(Cc1ccccc1)=N\NC(=O)CNC(=O)c1ccc(C(C)(C)C)cc1	13.1	2.5%	13.3%	-5.4%	-19.9%
COC(=O)c1c(NC(=O)c2nc(SCc3ccc(F)cc3)ncc2Cl)sc2c1CCCC2	·	·	-5.6%	·	18.4%
CC(NC(=O)CN(C)Cc1nc2ccccc2c(=O)[nH]1)c1ccccc1 (stereo unspecified)	20.6	8.0%	-5.4%	5.7%	3.2%
COc1ccc([N+](=O)[O-])cc1NC(=O)C(C)c1ccccc1 (stereo unspecified)	14.2	-5.0%	-13.9%	-8.7%	-26.9%
COc1ccccc1NC(=S)N(Cc1ccccc1)Cc1ccccn1	-5.3	5.7%	?	1.6%	?
O=C(Nc1ccccc1[N+](=O)[O-])c1cc(S(=O)(=O)Nc2ccccn2)ccc1Cl	44.0	-0.3%	-15.7%	-14.2%	-20.3%
Cc1cc(C)cc(Oc2c(C(F)(F)F)oc3c(CN4CCCC(C)C4)c(O)ccc3c2=O)c1 (stereo unspecified)	·	·	7.1%	·	5.1%
CC(=O)C1(C)CC2(CC(C)(C)OC2=O)C(=O)O1 (stereo unspecified)	·	·	7.0%[9.04 µM]	·	2.1%[9.04 µM]
COc1ccc2[nH]cc(CCNC(=O)/C=C/[C@H]3O[C@@H](n4cnc5c(NC(=O)c6ccccc6)ncnc54)[C@H](O)[C@@H]3O)c2c1	?	23.0%	1.0%	24.5%	10.9%
COc1ccc(NC(=O)C2(C)Cc3c(-c4ccc(NC(C)=O)cc4)ccnc3O2)cc1 (stereo unspecified)	?	7.0%	?	26.0%	?
CC(C)C[C@H]1CN=C(Nc2ccccc2)N1CCc1cccc(F)c1	-52.4*	-16.6%	10.3µM*	3.1%	?
c1ccc(CN2CCC(Nc3nc(-c4cccnc4)nc4ccccc34)CC2)cc1	-91.4*	20.6µM*	18.4µM*	?	13µM*
C(=N\Nc1nc(N2CCCCC2)nc(N2CCCCC2)n1)/c1c[nH]c2ccccc12	-59.8*	-17.8%	?	?	16.4µM*
CCOC(=O)C1CCN(C(=O)c2nn(-c3ccc(OC)c(Cl)c3)c(=O)c3c2c2ccccc2n3C)CC1	·	·	20.6µM*	·	14.6µM*
CCOc1ccc(S(=O)(=O)NCc2cccnc2)c2ccccc12	9.9	-9.9%	-2.4%	-12.9%	-20.0%
CCN(Cc1ccncc1)C(=O)c1cc(COc2ccc(F)cc2F)on1	?	-11.7%	?	-2.9%	-49.0%
COc1cccc(CC2(CO)CCCN(Cc3cn[nH]c3-c3cc(C)ccc3C)C2)c1 (stereo unspecified)	?	-22.6%	?	?	?
COc1ccc(C2=NOC(Cn3nc(C(=O)NCc4ccc(C)cc4)cc3-c3ccccc3)C2)cc1 (stereo unspecified)	-9.0	-1.5%	?	-10.3%	20.6µM*
